Composite z-score and z-score data for 17 compounds are collected here from PubChem BioAssay.

The source made the active and inactive calls.

A short description of assay [1]: compounds binding Alexa647 anti-His antibody – biochemical, small-molecule microarray, 635 nm fluorescence, artefact control for SMM control protein annotation, primary screen (AID 1128).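 Further: score merges feature fluorescence with signal-to-noise for each printed compound spot.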 Particulars: higher = more signal.
For assay [2], the system named is Human papillomavirus type 1a E7 protein (residues 1-88). The assay can be described thus: HPV1a E7 small-molecule binders, primary screen, biochemical, small-molecule microarray, residues 1-88, 635 nm (AID 1129). Particulars: small-molecule microarray binding, fluorescence 635 nm; higher = more signal.
Assay [3] deals with Focal adhesion kinase 1 (Homo sapiens) (UniProt Q05397). Nature of the assay: PTK2 protein binding on printed compound slides – biochemical, small-molecule microarray, 635/667 nm fluorescence, BSA, DTT, primary screen (AID 1130).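 Further: composite of spot emission at 667 nm and signal to noise over triplicate slides.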 To be noted: 635 nm fluorescence, higher = more signal.
Assay [4] concerns Fibrinogen (Alexa647-labelled). The assay can be described thus: Alexa647-fibrinogen binding to printed small molecules – biochemical, small-molecule microarray, 635/667 nm fluorescence, artefact control for SMM control-protein annotation, profiling panel (AID 1131).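 Further: z-score merges 667 nm fluorescence with per-spot signal-to-noise over triplicate slides.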 Particulars: fibrinogen-A647 binding fluorescence, higher = more signal.
The target of assay [5] is Follistatin (Homo sapiens) (UniProt P19883). The assay can be described thus: FST protein binding to printed compounds – biochemical, small-molecule microarray, 635/667 nm fluorescence, primary screen (AID 1132). To be noted: 635 nm fluorescence, higher = more signal.
The target in assay [6] is Fibroblast growth factor 2 (Homo sapiens) (UniProt P09038). The assay can be described thus: basic fibroblast growth factor binding to printed compounds – biochemical, small-molecule microarray, 635/667 nm fluorescence, primary screen (AID 1133). Particulars: FGF2, fluorescence 635/667, higher = more signal.
Assay [7] can be described thus: JC-1 mitochondrial potential readout, lung cancer cells – cell-based, A549, JC-1 fluorescence, basal, 24 h, 100 nL, profiling panel (AID 1138).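 Further: A549 lung adenocarcinoma cells under basal conditions with no added stimulus; test concentration not given here.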 Particulars: higher = more signal.
The test system of another assay is Lefty1. Nature of the assay: Lefty1 protein binding to printed compounds – biochemical, small-molecule microarray, 635/667 nm fluorescence, primary screen (AID 1139). To be noted: fluorescence 635/667, higher = more signal.
Assay [8] concerns wheat germ agglutinin (Triticum aestivum), Alexa647-labelled. Nature of the assay: Alexa647-WGA lectin binding to printed small molecules – biochemical, small-molecule microarray, 635/667 nm fluorescence, artefact control for SMM control-protein annotation, profiling panel (AID 1140).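 Further: score merges 667 nm feature emission with signal to noise over triplicate slides.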 To be noted: WGA-A647 binding, 635 nm fluorescence, higher = more signal.
Assay [9] deals with Luciferin 4-monooxygenase (Photinus pyralis) (UniProt P08659). The assay can be described thus: inhibition of purified Photinus pyralis luciferase – biochemical, luminescence, purified enzyme, 2006 set, primary screen (AID 1141).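 Further: cell-free assay with purified firefly luciferase at 100 ng per well in PBS; test concentration not given here.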 To be noted: purified firefly luciferase, SteadyGlo luminescence, 30 min; higher = more signal, called active from +8 up or from −8 down.
Chain of Luciferin 4-monooxygenase (Photinus pyralis) (P08659 whole entry, looked up): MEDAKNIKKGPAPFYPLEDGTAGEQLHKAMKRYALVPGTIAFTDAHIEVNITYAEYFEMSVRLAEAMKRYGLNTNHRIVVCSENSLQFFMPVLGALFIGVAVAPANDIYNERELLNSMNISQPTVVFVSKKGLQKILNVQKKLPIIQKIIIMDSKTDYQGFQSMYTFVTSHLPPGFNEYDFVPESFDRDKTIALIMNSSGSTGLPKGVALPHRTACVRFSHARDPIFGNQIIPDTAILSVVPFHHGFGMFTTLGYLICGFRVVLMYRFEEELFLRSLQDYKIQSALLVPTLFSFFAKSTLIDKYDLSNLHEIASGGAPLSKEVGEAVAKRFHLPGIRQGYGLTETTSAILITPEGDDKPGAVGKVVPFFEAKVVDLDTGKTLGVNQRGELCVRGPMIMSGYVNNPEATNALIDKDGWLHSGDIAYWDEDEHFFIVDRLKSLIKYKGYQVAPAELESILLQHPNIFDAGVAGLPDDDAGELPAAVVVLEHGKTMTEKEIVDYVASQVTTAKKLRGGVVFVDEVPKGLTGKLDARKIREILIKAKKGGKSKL

Chain of Fibroblast growth factor 2 (Homo sapiens) (P09038 whole entry, looked up): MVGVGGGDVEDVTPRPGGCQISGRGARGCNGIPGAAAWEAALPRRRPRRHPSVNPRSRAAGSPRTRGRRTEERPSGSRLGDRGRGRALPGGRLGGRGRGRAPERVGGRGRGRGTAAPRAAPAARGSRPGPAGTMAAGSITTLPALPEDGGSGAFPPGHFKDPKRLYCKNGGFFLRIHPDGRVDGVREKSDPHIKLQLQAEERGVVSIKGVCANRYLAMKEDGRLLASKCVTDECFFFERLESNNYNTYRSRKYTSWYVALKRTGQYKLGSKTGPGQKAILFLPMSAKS
Chain of Follistatin (Homo sapiens) (P19883 whole entry, looked up): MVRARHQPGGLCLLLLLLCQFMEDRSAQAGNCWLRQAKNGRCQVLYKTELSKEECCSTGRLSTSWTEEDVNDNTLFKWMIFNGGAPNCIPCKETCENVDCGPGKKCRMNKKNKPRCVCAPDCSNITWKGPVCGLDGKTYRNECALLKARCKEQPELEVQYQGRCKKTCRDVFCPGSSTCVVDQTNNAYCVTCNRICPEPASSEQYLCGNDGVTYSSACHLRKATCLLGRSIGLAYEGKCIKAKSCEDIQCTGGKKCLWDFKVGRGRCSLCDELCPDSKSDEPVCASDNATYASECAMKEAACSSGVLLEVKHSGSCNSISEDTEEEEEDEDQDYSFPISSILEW
Chain of Focal adhesion kinase 1 (Homo sapiens) (Q05397 whole entry, looked up): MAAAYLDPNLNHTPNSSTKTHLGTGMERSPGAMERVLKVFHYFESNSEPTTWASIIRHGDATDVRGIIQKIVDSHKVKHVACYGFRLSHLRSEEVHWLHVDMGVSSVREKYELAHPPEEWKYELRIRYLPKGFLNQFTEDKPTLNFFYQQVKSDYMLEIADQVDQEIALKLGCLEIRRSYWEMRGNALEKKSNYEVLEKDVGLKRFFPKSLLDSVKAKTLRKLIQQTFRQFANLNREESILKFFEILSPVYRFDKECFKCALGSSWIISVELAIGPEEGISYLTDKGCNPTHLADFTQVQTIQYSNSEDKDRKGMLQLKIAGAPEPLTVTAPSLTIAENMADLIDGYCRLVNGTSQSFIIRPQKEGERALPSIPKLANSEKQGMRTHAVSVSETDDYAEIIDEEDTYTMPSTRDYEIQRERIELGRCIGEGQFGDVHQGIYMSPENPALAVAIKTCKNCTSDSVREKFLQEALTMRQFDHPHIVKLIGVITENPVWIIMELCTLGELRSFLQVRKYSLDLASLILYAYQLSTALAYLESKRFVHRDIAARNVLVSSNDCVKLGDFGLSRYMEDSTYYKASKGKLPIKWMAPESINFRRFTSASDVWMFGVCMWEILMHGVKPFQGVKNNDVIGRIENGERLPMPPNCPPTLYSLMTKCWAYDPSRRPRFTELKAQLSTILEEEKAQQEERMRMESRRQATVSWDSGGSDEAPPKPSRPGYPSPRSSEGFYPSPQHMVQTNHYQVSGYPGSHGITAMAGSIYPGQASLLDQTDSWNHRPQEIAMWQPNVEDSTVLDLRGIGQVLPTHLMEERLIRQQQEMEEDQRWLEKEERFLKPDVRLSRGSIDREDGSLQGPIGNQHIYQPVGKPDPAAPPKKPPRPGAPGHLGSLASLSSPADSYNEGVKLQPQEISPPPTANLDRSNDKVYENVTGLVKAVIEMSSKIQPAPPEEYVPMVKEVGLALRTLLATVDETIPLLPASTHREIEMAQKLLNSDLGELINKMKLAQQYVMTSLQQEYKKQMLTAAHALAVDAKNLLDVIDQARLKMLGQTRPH

Regarding `COCCOC(=O)N1C(=O)[C@@]2(c3ccccc31)[C@H](C(=O)N1CCCCCCC1)[C@H]1C(=O)O[C@H](c3ccccc3)[C@H](c3ccccc3)N1[C@@H]2c1ccc(O)cc1`, the composite z-score in [1] was found to be 0.578; in [2], 1.21; in [3], 1.01; in [4], 0.842; in assay [5], 1.41; in [6] it was 1.74. In addition, the composite z-score in the assay with Lefty1 was 1.69; in assay [8], 1.25. The z-score in [7] was 0.0314; in assay [9] it was 0.047 (inactive).
For `C=C(COC)C(=O)CC[C@@H](OC(C)=O)c1ccc(OCCO)cc1`, the composite z-score is 0.476 in assay [1]; -0.358 in assay [2]; -0.822 in assay [3]; -0.467 in [4]; 1.25 in [5]; 0.945 in assay [6]. Moreover, the composite z-score in the assay with Lefty1 was determined as 0.843; in assay [8], 0.774. Further, the figures for the z-score in assay [7] and in assay [9] were -0.576 and -1.73 (inactive), respectively.
Regarding `[N-]=[N+]=NCc1ccccc1C[C@]1(C(=O)N2CCCCC2)N=C(c2ccc(OCCCO)cc2)O[C@H]1c1ccccc1`, the composite z-score in assay [1] was determined as 0.582; in assay [2] it was 1.1; in assay [3], 0.425; in assay [4], 0.714; in [5], 0.351; in [6], 0.182. The composite z-score in the assay on Lefty1 is -0.599; in assay [8] it was 0.762. In addition, the z-score in [7] was 1.17; in assay [9], 0.09 (inactive).
`CCc1cccc(NC(=O)O[C@H]2[C@H](OC(=O)Nc3ccc4c(c3)OCO4)[C@H](OC(=O)Nc3ccc4c(c3)OCO4)[C@@H](OC)O[C@@H]2CO)c1`: the composite z-score in [1] is 2.14; in assay [2], 1.24; in assay [3] it was -0.164; in [4], 0.97; in assay [5] it was 0.987; in [6], 0.0183. The results for the composite z-score (in the assay with Lefty1; in [8]) were 0.478 and 0.815, respectively. Moreover, the z-score in [7] was -0.308; in [9] it was -10.5 (active).
Take `CCCC[C@@H]1C[C@H]1[C@@H](NC(=O)Cc1ccccc1)c1ccc(Cl)cc1`: the composite z-score was 1.84 in assay [1]; 1.18 in assay [2]; 1.53 in assay [3]; 1.02 in assay [4]; 0.841 in [5]; -0.272 in assay [6]. Moreover, the composite z-score in the assay with Lefty1 is -0.297; in [8], 1.25. Besides, the z-score in [7] was -2.79; in [9], 0.957 (inactive).
Regarding `C=C(COC)/C(=C/C[C@H](OC(=O)c1ccncc1)c1ccc(OCCO)cc1)c1cc(C(=O)OC)ccc1OC`, the composite z-score amounted to 1.14 in assay [1]; 1.18 in assay [2]; 0.918 in assay [3]; 0.763 in [4]; 1.38 in assay [5]; 0.329 in assay [6]. For the same compound, the figures for the composite z-score (with Lefty1; in assay [8]) were 1.58 and 0.622, respectively. The z-score in [7] was -0.408; in assay [9] it was -0.265 (inactive).
Turning to `CN(C)CCCC[C@@H]1NC(=O)[C@H]2C[C@@H](C(=O)O)[C@@H](c3cccc(OCCO)c3)N2C1=O`, the composite z-score in [1] was 3.17; in [2], -0.209; in [3], 0.239; in assay [4], 0.564; in assay [5], 1.4; in assay [6], 0.977. In addition, the composite z-score is 1.45 with Lefty1 and 0.734 in [8]. The z-score in assay [7] is 1.29; in [9] it was -1.9 (inactive).
Regarding `COCCOC(=O)N1C(=O)[C@@]2(c3cc(C#CC4=CCCCC4)ccc31)[C@H](c1ccccc1OCCO)N1[C@H](c3ccccc3)[C@H](c3ccccc3)OC(=O)[C@H]1[C@@H]2C(N)=O`, the composite z-score in assay [1] was found to be 1.48; in [2], 1.17; in assay [3], 0.539; in [4], 0.83; in [5] it was 1.06; in assay [6], 1.36. In addition, the composite z-score with Lefty1 is 0.91; in assay [8] it was -0.0974. In addition, the results for the z-score in assay [7] and in assay [9] were -1.8 and -1.74 (inactive), respectively.
In the case of `COCCOC(=O)N1C(=O)[C@@]2(c3cc(C#CC4(O)CCCCCC4)ccc31)[C@H](C(=O)NC[C@H](O)c1ccccc1)[C@H]1C(=O)O[C@H](c3ccccc3)[C@H](c3ccccc3)N1[C@@H]2c1ccc(O)cc1`, the composite z-score turned out to be 1.39 in [1]; 1.18 in assay [2]; 0.392 in assay [3]; 0.721 in [4]; 0.37 in [5]; 0.774 in assay [6]. For the same compound, the composite z-score in the assay on Lefty1 was determined as 0.439; in assay [8], 0.721. Also, the figures for the z-score in assay [7] and in assay [9] were 0.139 and -0.474 (inactive), respectively.
With `CCCCN1CC=CC23O[C@@H]4/C=C\CCC(C)OC(=O)C4[C@H]2C(=O)N(C(C)CO)[C@@H]3C1=O` (stereo not given in full), the composite z-score was -0.0307 in assay [1]; -1.41 in [2]; 0.578 in assay [3]; -0.526 in assay [4]; -0.16 in [5]; -0.379 in assay [6]. For the same compound, the composite z-score in the assay with Lefty1 was -0.034; in assay [8], -0.128. Further, the z-score in assay [7] was 0.256; in [9], -0.762 (inactive).
Turning to `Cc1ccc(S[C@]2(C(=O)NC3CC3)CC(=O)N(Cc3cc(C(F)(F)F)cc(C(F)(F)F)c3)[C@@H]2c2ccc(CO)cc2I)cc1`, the composite z-score in [1] came out at 2.99; in assay [2], 1.03; in assay [3], 0.941; in [4] it was 0.103; in assay [5], 1.09; in assay [6], 0.483. Also, the figures for the composite z-score (in the assay with Lefty1; in assay [8]) were -0.337 and 0.0196, respectively. Also, the z-score in assay [7] is -0.271; in [9], 0.717 (inactive).
As to `NC(=O)NCC#Cc1ccc2c(c1)[C@]1(C(=O)N2)[C@H](C(=O)N2CCCCCCC2)[C@H]2C(=O)O[C@H](c3ccccc3)[C@H](c3ccccc3)N2[C@@H]1c1ccc(O)cc1`, the composite z-score in [1] was 0.0328; in assay [2] it was 1.01; in assay [3], 0.568; in assay [4], 0.879; in assay [5], 1.52; in assay [6] it was 1.15. Besides, the composite z-score in the assay on Lefty1 was found to be 0.784; in [8] it was 1.15. The z-score was -1.16 in assay [7] and -0.161 (inactive) in assay [9].
As for `CCN(CC)c1ccc(N2CC=CC34O[C@@H]5C=CCOC(=O)[C@@H]5[C@H]3C(=O)N(CCCO)[C@@H]4C2=O)cc1` (stereo not given in full), the composite z-score was 1.53 in [1]; -1.05 in [2]; -0.0534 in assay [3]; -0.973 in assay [4]; -0.658 in assay [5]; -0.576 in assay [6]. The composite z-score is -0.923 in the assay with Lefty1 and -0.245 in assay [8]. Moreover, the z-score was -0.125 in [7] and -0.803 (inactive) in assay [9].
`COC(=O)[C@@]1(Cc2ccccc2CN=[N+]=[N-])COC(c2ccc(OCCCO)cc2)=N1`: the composite z-score in assay [1] was -0.322; in [2], -0.493; in [3], -0.161; in [4], -2.41; in [5], -1.88; in [6], -1.18. The figures for the composite z-score (with Lefty1; in assay [8]) were -1.65 and 0.0216, respectively. The results for the z-score in assay [7] and in assay [9] were -0.408 and -1.88 (inactive), respectively.
With `COC(=O)[C@@]1(CCS(=O)(=O)c2ccccc2)N=C(c2ccc(OCCCO)cc2)O[C@H]1c1ccccc1N=[N+]=[N-]`, the composite z-score was 1.65 in [1]; 1.21 in [2]; 0.621 in assay [3]; 0.757 in assay [4]; 0.993 in assay [5]; 0.89 in assay [6]. For the same compound, the results for the composite z-score (with Lefty1; in [8]) were 0.162 and 0.647, respectively. Further, the values for the z-score in [7] and in [9] were 0.797 and -1.93 (inactive), respectively.
Regarding `C=CCC(OC(C)=O)[C@@H]1[C@@H](N(Cc2cc3ccccc3o2)C(=O)c2ccc(-c3ccccc3)cc2)c2cc(OCCCO)ccc2N1C(=O)c1ccc2ccccc2n1` (stereo not given in full), the composite z-score was -0.492 in assay [1]; -1.42 in assay [2]; 0.202 in assay [3]; -0.858 in assay [4]; 0.313 in assay [5]; -0.171 in assay [6]. The composite z-score with Lefty1 was -0.194; in assay [8], -0.0535. In addition, the z-score is 1.71 in [7] and -0.847 (inactive) in assay [9].
On to `[N-]=[N+]=NCc1ccccc1C[C@]1(C(=O)N2CCOCC2)N=C(c2ccc(OCCCO)cc2)O[C@H]1c1ccccc1CN=[N+]=[N-]`, for which the composite z-score in assay [1] came out at 2.97; in assay [2], 1.25; in [3], 0.681; in assay [4], 0.963; in assay [5] it was 1.3; in assay [6], 1.92. Besides, the figures for the composite z-score (with Lefty1; in assay [8]) were -0.232 and 1, respectively. The z-score is 1.68 in assay [7] and -1.25 (inactive) in assay [9].
